{"source": "PubChem BioAssay", "key": {"[1]": {"target": "Tumor necrosis factor receptor superfamily member 10B (Homo sapiens) (UniProt O14763)", "sequence (O14763 whole entry, looked up)": "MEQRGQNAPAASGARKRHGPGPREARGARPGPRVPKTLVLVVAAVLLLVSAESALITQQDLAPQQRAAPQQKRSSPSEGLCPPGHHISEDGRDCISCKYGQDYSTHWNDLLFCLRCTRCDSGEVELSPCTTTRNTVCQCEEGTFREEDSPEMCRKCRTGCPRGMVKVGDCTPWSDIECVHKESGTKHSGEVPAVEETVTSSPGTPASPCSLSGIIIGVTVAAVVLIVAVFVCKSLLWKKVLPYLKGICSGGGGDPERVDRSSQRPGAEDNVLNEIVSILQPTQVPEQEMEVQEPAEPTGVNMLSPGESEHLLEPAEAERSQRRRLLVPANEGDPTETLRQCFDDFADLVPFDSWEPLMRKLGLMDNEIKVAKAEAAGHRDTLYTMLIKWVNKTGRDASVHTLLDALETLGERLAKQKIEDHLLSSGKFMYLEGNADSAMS", "test": "caspase-8 TRAIL sensitization, hit retest, confirmation, cell-based, NB7+caspase-8, with/without TRAIL, luminescence panel (AID 651596)", "details": "NB7 neuroblastoma + caspase-8, TRAIL sensitization, luminescence viability, with TRAIL, mean of runs, at 10 µM, stronger effect = higher value; in the data active means activity above about 50%; inactive means the rest"}, "[2]": {"test": "caspase-8 TRAIL sensitization, hit retest, confirmation, cell-based, NB7+caspase-8, with/without TRAIL, luminescence panel (AID 651596)", "details": "NB7 neuroblastoma + caspase-8, without TRAIL, luminescence viability, without TRAIL, mean of runs, at 10 µM"}, "[3]": {"target": "Tumor necrosis factor receptor superfamily member 10B (Homo sapiens) (UniProt O14763)", "test": "TRAIL sensitizers in caspase-8 expressing neuroblastoma cells, dose response, NB7 cells plus caspase-8, luminescence, panel (AID 652002)", "details": "NB7 neuroblastoma +caspase-8, TRAIL sensitization, luminescence viability, NB7+Caspase-8, with TRAIL, run 1; at 12.5 µM (top of the series)"}, "[4]": {"target": "Tumor necrosis factor receptor superfamily member 10B (Homo sapiens) (UniProt O14763)", "test": "TRAIL sensitizers in caspase-8 expressing neuroblastoma cells, dose response, NB7 cells plus caspase-8, luminescence, panel (AID 652002)", "details": "NB7 neuroblastoma +caspase-8, TRAIL sensitization, luminescence viability, NB7+Caspase-8, with TRAIL, run 2; at 12.5 µM (top of the series)"}, "[5]": {"test": "TRAIL sensitizers in caspase-8 expressing neuroblastoma cells, dose response, NB7 cells plus caspase-8, luminescence, panel (AID 652002)", "details": "NB7 neuroblastoma +caspase-8, no TRAIL, compound-alone cytotoxicity counter-screen, luminescence viability, NB7+Caspase-8, run 1; at 12.5 µM (top of the series)"}, "[6]": {"test": "TRAIL sensitizers in caspase-8 expressing neuroblastoma cells, dose response, NB7 cells plus caspase-8, luminescence, panel (AID 652002)", "details": "NB7 neuroblastoma +caspase-8, no TRAIL, compound-alone cytotoxicity counter-screen, luminescence viability, NB7+Caspase-8, run 2; at 12.5 µM (top of the series)"}}, "data": [{"smiles": "Cc1ccc(-c2cc(-c3ccccc3)cc(-c3ccccc3)[n+]2-c2ccccc2)cc1", "values": [{"measurement": "activity", "setting": "[1]", "value": 96.6, "unit": "%"}, {"measurement": "activity", "setting": "[2]", "value": 87.8, "unit": "%"}]}, {"smiles": "CCOC(=O)[C@]12Cc3cc4ccccc4cc3[C@H]1N(Cc1ccccc1)C(=O)c1ccccc12", "values": [{"measurement": "activity", "setting": "[1]", "value": 52.8, "unit": "%"}, {"measurement": "activity", "setting": "[2]", "value": 54.6, "unit": "%"}, {"measurement": "activity, % sensitization", "setting": "[3]", "value": 18.4, "unit": "%"}, {"measurement": "activity, % sensitization", "setting": "[4]", "value": 31.7, "unit": "%"}, {"measurement": "activity, % sensitization", "setting": "[5]", "value": 6.91, "unit": "%"}, {"measurement": "activity, % sensitization", "setting": "[6]", "value": 3.45, "unit": "%"}]}, {"smiles": "CC1OC(OC2C=C3CCC4C(CCC5(C)C(c6ccc(=O)oc6)CCC45O)C3(C)CC2)C(O)C(OC2OC(CO)C(O)C(O)C2O)C1O", "note": "(stereo not drawn)", "values": [{"measurement": "activity", "setting": "[1]", "value": 83.1, "unit": "%"}, {"measurement": "activity", "setting": "[2]", "value": 91.9, "unit": "%"}]}, {"smiles": "CC12CCC(O)CC1CCC1C2CCC2(C)C(C3=CC(=O)OC3)CCC12O", "note": "(stereo not drawn)", "values": [{"measurement": "activity", "setting": "[1]", "value": 87.3, "unit": "%"}, {"measurement": "activity", "setting": "[2]", "value": 91.6, "unit": "%"}]}, {"smiles": "CCCCCN1C(=O)c2cc(OC)ccc2[C@@]2(C(=O)OCC)Cc3cc(Cl)ccc3[C@@H]12", "values": [{"measurement": "activity", "setting": "[1]", "value": 87.2, "unit": "%"}, {"measurement": "activity", "setting": "[2]", "value": 92.8, "unit": "%"}]}, {"smiles": "CNC(=O)O/N=C(\\N)Cc1csc2ccc(Cl)cc12", "values": [{"measurement": "activity", "setting": "[1]", "value": 87.3, "unit": "%"}, {"measurement": "activity", "setting": "[2]", "value": 91.2, "unit": "%"}]}, {"smiles": "CCOC(=O)[C@]12Cc3cc(Cl)ccc3[C@H]1N(CC(=O)OC)C(=O)c1ccccc12", "values": [{"measurement": "activity", "setting": "[1]", "value": 40.5, "unit": "%"}, {"measurement": "activity", "setting": "[2]", "value": 64, "unit": "%"}]}, {"smiles": "Cc1nc2cc(C(F)(F)F)ccc2n1C1CCN(Cc2nnnn2Cc2ccc3c(c2)OCO3)CC1", "values": [{"measurement": "activity", "setting": "[1]", "value": 53, "unit": "%"}, {"measurement": "activity", "setting": "[2]", "value": 54.3, "unit": "%"}]}, {"smiles": "CCCC1(CCC)C(=O)NC(=NCc2ccccc2)NC1=O", "values": [{"measurement": "activity", "setting": "[1]", "value": 51.6, "unit": "%"}, {"measurement": "activity", "setting": "[2]", "value": 20.8, "unit": "%"}, {"measurement": "activity, % sensitization", "setting": "[3]", "value": -11.1, "unit": "%"}, {"measurement": "activity, % sensitization", "setting": "[4]", "value": 5.29, "unit": "%"}, {"measurement": "activity, % sensitization", "setting": "[5]", "value": -4.21, "unit": "%"}, {"measurement": "activity, % sensitization", "setting": "[6]", "value": -22.9, "unit": "%"}]}, {"smiles": "C[C@]12CCC3C(CCC4=CC(O)CC[C@@]43/C=N/O)C1(O)CCC2C1=CC(=O)OC1", "note": "(stereo partly drawn)", "values": [{"measurement": "activity", "setting": "[1]", "value": 87, "unit": "%"}, {"measurement": "activity", "setting": "[2]", "value": 92.3, "unit": "%"}]}, {"smiles": "CNC(=O)Oc1cccc(-c2cn3cc(Cl)ccc3n2)c1", "values": [{"measurement": "activity", "setting": "[1]", "value": 86.8, "unit": "%"}, {"measurement": "activity", "setting": "[2]", "value": 83, "unit": "%"}]}, {"smiles": "O=[N+]([O-])c1ccc(Cl)c([N+](=O)[O-])c1", "values": [{"measurement": "activity", "setting": "[1]", "value": -3.27, "unit": "%"}, {"measurement": "activity", "setting": "[2]", "value": 54.8, "unit": "%"}]}, {"smiles": "CCOC(=O)[C@]12Cc3cc(C)ccc3[C@H]1N(C(C)C)C(=O)c1ccccc12", "values": [{"measurement": "activity", "setting": "[1]", "value": 44.4, "unit": "%"}, {"measurement": "activity", "setting": "[2]", "value": 63.6, "unit": "%"}]}, {"smiles": "CCOc1ccc(-c2c(C)n(-c3ccc(OCC)cc3)c3[n+]2CCCCC3)cc1", "values": [{"measurement": "activity", "setting": "[1]", "value": 61, "unit": "%"}, {"measurement": "activity", "setting": "[2]", "value": 63, "unit": "%"}]}, {"smiles": "C[C@H]1O[C@@H](OC2CC[C@]3(C=O)[C@H]4CC[C@]5(C)[C@@H](C6=CC(=O)OC6)CC[C@]5(O)[C@@H]4CC[C@]3(O)C2)CC2OC(C)(C)OC21", "note": "(stereo partly drawn)", "values": [{"measurement": "activity", "setting": "[1]", "value": 85.6, "unit": "%"}, {"measurement": "activity", "setting": "[2]", "value": 92.4, "unit": "%"}]}]}
